In all, about 69,000 compounds went through this assay and about 8,600 (12%) showed an effect of 50% or more. This excerpt belongs to a sample that is enriched for strong results.

The assay has as its system Plasmodium berghei. The assay can be described thus: Screen against P. berghei liver stage (PbLuc), transformed with Luciferase, at 10uM. The assay is classed as functional, HepG2. The settings on record: tested at 10 uM.
Regarding `Cc1cnc(N2C[C@@H]3C[C@H](C(=O)N(C)C)[C@H](C2)O3)nc1`, the INHIBITION is on record as 17.3%. The figure for `CCN1CCN(c2ccc(CNC(=O)c3cnn(C)c3C)cn2)CC1` is -15.5%. On to `CCn1ccc(-c2cc(C(=O)O)n3nc(C)c(Cl)c3n2)n1`, for which the INHIBITION came to 12.3%. Consider `CNC(=O)Cc1noc(Cc2ccc3c(c2)CCCC3)n1`, for which the INHIBITION was 15.9%. The figure for `CC(c1nc(C2CC2)no1)N(C)Cc1cccc(F)c1` (configuration not stated) is 53.4%. With `Cc1noc(NC(=O)CCNC(=O)c2ccc(Br)cc2)n1`, the INHIBITION is recorded as 14.1%. The figure for `CCNC(=O)[C@@H]1CCCN1C(=O)c1cccc(CCC(C)(C)O)c1` is -26.8%. The figure for `CCCc1noc(C[S+]([O-])CC(=O)NCc2ccccc2)n1` (configuration not stated) is 23.2%; for `CC(=O)N1Cc2ccccc2CC2(CCCCN2C)C1` (configuration not stated) it is 42.4%. The figure for `CNC1CCCN(Cc2noc(C3CC3)n2)C1` (configuration not stated) is -17.4%. Turning to `CCN1Cc2c(C(=O)NCC3CC3)ncn2-c2ccccc2S1(=O)=O`, the INHIBITION amounted to 0.139%.

Consider `c1coc(-c2nc(CNC3CCCNC3)no2)c1` (configuration not stated), for which the INHIBITION is -25.6%.

As for `Cc1nc(CN2C(=O)CC[C@@H]3[C@H]2CCN3C(=O)NC2CC2)cs1`, the INHIBITION is 38.7%. As for `O=C(Cc1ccncc1)N1CCC2(CC1)CC(c1ccccc1)CO2` (configuration not stated), the INHIBITION is 95.5%. The figure for `CCCn1nccc1NC(=O)CN1CCc2c(nc(C(C)C)n2C)C1` is 12.7%; for `COCC(=O)NCc1cc(=O)n2c(n1)CN(Cc1ccccc1)CCC2` it is 25.8%.

For the compound `CN(Cc1cccs1)c1nc2c(cnn2C(C)(C)C)c(=O)[nH]1`, the INHIBITION is on record as 53.5%. With `CCS(=O)(=O)N1CCC2(CCN(CC(=O)N(C)C)C2=O)CC1`, the INHIBITION was 37.1%. With `CCOc1cccc(CCNC(=O)Cc2ccn[nH]2)n1`, the INHIBITION is 61.8%. For the compound `Cc1nn(C2CCCC2)c2c1C(c1ccc3c(c1)OCO3)SCC(=O)N2` (configuration not stated), the INHIBITION came to 61.6%. The figure for `CN1CCN(S(C)(=O)=O)c2ccc(F)cc21` is 21.8%. The figure for `O=C(c1cc(Cl)c(Br)[nH]1)N1CCN(Cc2ccco2)CC1` is 63.8%; for `CC(C)(C)NC(=O)C1CCCCN1Cc1nccn1CC(F)(F)F` (configuration not stated) it is 46.6%.

For `CC(c1cccc(Cl)c1)N(C)CCS(=O)(=O)CCC(N)=O` (configuration not stated), the INHIBITION amounted to 37.8%.

`CC(C)C[C@H](N)c1nnc(SCC(N)=O)o1`: the INHIBITION is on record as -21.4%.

Regarding `O=c1c2ccc(Cl)cc2ncn1CCCN1CCCCC1CO` (configuration not stated), the INHIBITION is recorded as 22.9%. For `COCC1CN(C(=O)Nc2cc(Cl)cc(Cl)c2)CCO1` (configuration not stated) the value was -42.9%; for `Cc1cnc(C(NC(=O)NCC2(CO)CC2)C2CC2)s1` (configuration not stated), 22.8%. For `O=C(c1ncoc1C1CC1)N1CCCN(CCCc2ccccc2)CC1` the value was 83.9%; for `COc1cc(NCc2ccc(Cl)cc2)c(-c2nn[nH]n2)cc1OC`, 22.6%.

`c1ccc(C(CC2CN(Cc3c[nH]cn3)CCO2)c2ccccc2)cc1` (configuration not stated): the INHIBITION worked out at 72.1%. The figure for `O=C(Cc1ccccc1C(F)(F)F)N1CCC2(CC1)OCCCC2O` (configuration not stated) is 13.2%; for `COc1c(CNCc2ccccc2Cn2ccnc2)c(C)nn1C` it is 24%.

Turning to `Cc1cnc(N)c(C(=O)C2CCN(C(=O)C3CCC3)CC2)c1`, the INHIBITION amounted to 13.5%. As for `CCc1ncc(C(=O)N(CCOC)Cc2ccccc2F)cn1`, the INHIBITION was 41.5%.

For the compound `CC(NCc1cccc(C#N)c1)c1ccccn1` (configuration not stated), the INHIBITION came out at -21%. For the compound `CC(=O)N1CCN(c2cc(-n3cccc3)ncn2)CC1`, the INHIBITION is -12.1%.

Source of the values: ChEMBL document CHEMBL4513216, “Probing the Open Global Health Chemical Diversity Library for Multistage-Active Starting Points for Next-Generation Antimalarials” (ACS Infect Dis, 2020).
